The text below walks through data of publication PMC6212790, “How bacterial xenogeneic silencer rok distinguishes foreign from self DNA in its resident genome”.

The full ranking holds about 33,000 sequences; the median of “e-score” is about -0.038, and the highest 2% start at about 0.33. The sample as a whole holds a higher share of the highest values than the screen did.

The assay concerns the target T1, GST-Rok-C97-191 (Bacillus subtilis subsp. subtilis str. …, UniProt O34857 97-191).
T1 sequence: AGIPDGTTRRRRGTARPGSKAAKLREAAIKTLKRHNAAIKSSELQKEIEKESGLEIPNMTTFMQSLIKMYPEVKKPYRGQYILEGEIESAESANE
The assay is described as follows: protein binding microarray; Rok is a gene silencer of Bacillus subtilis; high values mean tight binding. The following applies: protein: recombinant; tags: GST (pTH5325, pDEST15-Magic modified); dsDNA, one strand shown. Put shortly: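 Every oligonucleotide joins a 25-mer constant primer to a 35-mer variable part drawn from a de Bruijn sequence of order 10, so each non-palindromic 8-mer appears at least 32 times and each palindromic 8-mer 16 times. The preference for every 8-mer is reported as a unitless, rank-based enrichment score (E-score). This score spans 0.5 for the most favored 8-mer to −0.5 for the most disfavored.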
For the sequence TGCGCGCA, the binding signal worked out at 0.0584 E-score.

CTTGTGGC: the binding signal was -0.167 E-score.

As to ACTATCTC, the binding signal was 0.263 E-score.

On to TATCAATA, for which the binding signal amounted to 0.331 E-score.

As to TATATACA, the binding signal amounted to 0.402 E-score.

In the case of AAAATCTG, the binding signal amounted to 0.00361 E-score.

As for TACGTTCA, the binding signal is 0.085 E-score.

On to AGTGGTAC, for which the binding signal is 0.202 E-score.

Consider ACTAGCAT, for which the binding signal came to 0.142 E-score.

As for TACCTAAA, the binding signal was 0.369 E-score.

On to GCGATATA, for which the binding signal came to 0.282 E-score.

Take AATGTCGT: the binding signal is -0.087 E-score.

AAGTTAAG: the binding signal stood at -0.104 E-score.

TATATTAA: the binding signal amounted to 0.387 E-score.

Consider GAACGTTA, for which the binding signal was found to be 0.178 E-score.

Regarding AGAGTGCG, the binding signal came to -0.139 E-score.

For CTTTACTC, the binding signal worked out at -0.199 E-score.

GGTCGACA: the binding signal is -0.101 E-score.

For CTTATGTA, the binding signal came out at 0.0579 E-score.

As for AATGTATC, the binding signal was 0.187 E-score.

Take ACTACAAT: the binding signal came out at 0.329 E-score.

For CGAACTAG, the binding signal turned out to be 0.299 E-score.

In the case of CAACGGCA, the binding signal was found to be -0.159 E-score.

Consider CTCTATCA, for which the binding signal was 0.0167 E-score.

As for AATTACAA, the binding signal worked out at 0.251 E-score.

Consider AACCTGCG, for which the binding signal is -0.0596 E-score.

Consider GGAATCGA, for which the binding signal is 0.209 E-score.

Consider ATAAACGG, for which the binding signal turned out to be 0.19 E-score.

As for AACAGTAA, the binding signal turned out to be 0.285 E-score.

With AAAATGCA, the binding signal was found to be 0.153 E-score.

Regarding ATATATCC, the binding signal amounted to 0.268 E-score.

On to ATAGTAGA, for which the binding signal is 0.355 E-score.

On to CAGTATAA, for which the binding signal came out at 0.213 E-score.

In the case of CTAGTTCA, the binding signal turned out to be 0.0257 E-score.

In the case of AAAATAGT, the binding signal amounted to 0.404 E-score.

Regarding ACGGTAGA, the binding signal was 0.318 E-score.

For ACCTGTGC, the binding signal amounted to -0.159 E-score.

In the case of GTTTTCTA, the binding signal turned out to be 0.256 E-score.

Consider TCCTAAAA, for which the binding signal was 0.103 E-score.

Take GAGAGTGC: the binding signal came to -0.103 E-score.

On to GAATGTTA, for which the binding signal was 0.159 E-score.

As to ATTTAGGG, the binding signal came to -0.024 E-score.

Regarding GAACTATA, the binding signal was 0.29 E-score.

Turning to AACAAATA, the binding signal is 0.24 E-score.

For the sequence CGCGCTAA, the binding signal was 0.329 E-score.

For GAGCTGCC, the binding signal is 0.0253 E-score.

With ACGACCTA, the binding signal is 0.00188 E-score.

Consider AAGGTCTA, for which the binding signal came out at -0.133 E-score.

As for AATAGTGT, the binding signal came out at 0.242 E-score.

With CTCTATTA, the binding signal is 0.246 E-score.

Consider CAATAGTG, for which the binding signal amounted to 0.236 E-score.

Take CTAACTAG: the binding signal was 0.268 E-score.

Turning to GAGCCTAC, the binding signal is -0.193 E-score.

Turning to ATATACCG, the binding signal worked out at 0.384 E-score.

Take AATCCATG: the binding signal was -0.019 E-score.

For GGTACTAC, the binding signal was 0.233 E-score.

As for AACTACAA, the binding signal worked out at 0.348 E-score.

Take AGGGAAAC: the binding signal is -0.0931 E-score.

In the case of GCAGGGGA, the binding signal was -0.184 E-score.

Turning to AACATACA, the binding signal came out at 0.343 E-score.

Consider GGTTTGGA, for which the binding signal is -0.0233 E-score.

In the case of AATAGTAT, the binding signal amounted to 0.332 E-score.

As for AATTACTC, the binding signal was determined as 0.255 E-score.

In the case of ACATCGAA, the binding signal was found to be 0.0242 E-score.

For the sequence ACAGTAGA, the binding signal was 0.364 E-score.

For AACCCCTA, the binding signal is -0.0905 E-score.

Turning to ATTCTATC, the binding signal came out at 0.414 E-score.

Consider AATGATGA, for which the binding signal is 0.00727 E-score.

Regarding GGCTAGTA, the binding signal turned out to be 0.115 E-score.

For the sequence ACAAGCAC, the binding signal was determined as 0.019 E-score.

For the sequence CTACCTAC, the binding signal amounted to 0.376 E-score.

With AAATTACG, the binding signal was determined as 0.273 E-score.

On to CATCTACA, for which the binding signal was 0.0976 E-score.

Regarding CGTACAAA, the binding signal amounted to 0.236 E-score.

With GTGCGGGA, the binding signal was determined as -0.196 E-score.

As for TCTACTAA, the binding signal was 0.342 E-score.

Take ACGTGCCT: the binding signal came out at -0.189 E-score.

On to AACCGGTA, for which the binding signal was 0.182 E-score.

AGACCACG: the binding signal is -0.138 E-score.

On to CTCCACTA, for which the binding signal is 0.107 E-score.

For AATCTATG, the binding signal is 0.135 E-score.

As for CGGTAAGA, the binding signal is -0.0738 E-score.

Consider GGATTCTA, for which the binding signal worked out at 0.293 E-score.

On to ATTCATCA, for which the binding signal stood at 0.0772 E-score.

For the sequence AGTATCGA, the binding signal came to 0.174 E-score.

GCTACCAC: the binding signal was 0.0411 E-score.

For ACTATTAC, the binding signal was found to be 0.4 E-score.

For the sequence ATAGCTAG, the binding signal turned out to be 0.271 E-score.

Turning to CGTAACTA, the binding signal was 0.314 E-score.

Consider GTGACCGA, for which the binding signal came to 0.048 E-score.

As for AACTAATA, the binding signal was determined as 0.288 E-score.

Regarding AGATTGTG, the binding signal turned out to be 0.09 E-score.

CCTATCGA: the binding signal was 0.117 E-score.

On to AAAACTGG, for which the binding signal is 0.0097 E-score.

On to GTCTATTA, for which the binding signal was 0.0713 E-score.

For the sequence CTAATTCC, the binding signal amounted to 0.159 E-score.

For AACTATCA, the binding signal amounted to 0.369 E-score.
